This is an account of results in PubChem BioAssay AID652154 (Broad Institute, 2013).

Where “and” joins values, the source holds several entries; their conditions need not be identical. Equal values may be shown once. Out of some 360,000 compounds screened, about 4,200 (1.2%) were called active.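 How the source made its calls: active means mean replicate inhibition at least 60% with every replicate also reaching 60%; inconclusive means only one of the two criteria is met; inactive means mean below 60% and not all replicates reaching 60%.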 The full list was thinned out, with actives kept by preference. Some structures have more than one record in an assay (separate samples or runs), and their calls can disagree.

The nature of the test: inhibitors of PAX8-driven TPO luciferase reporter, primary screen, RMG-I cells, single concentration (AID 652154).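 Further: luciferase light reporting Pax8 driven TPO promoter activity; plate controls were median of neutral control wells for no effect and mitoxantrone controls for full effect.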 As to conditions: SteadyGlo, 24 h, at 12.6 µM, stronger effect = higher value. In general terms: Reporter assays use an easily measured gene product as a stand-in for the process of interest.
The term inhibition denotes the change of the read-out against control, counted positive when it falls. In the case of `C[C@@H]1CN([C@H](C)CO)C(=O)Cc2cc(NC(=O)Nc3ccccc3)ccc2O[C@H]1CN(C)Cc1ccc(Cl)c(Cl)c1`, the inhibition was 8.31% (inactive).
The figure for `C[C@@H]1CN([C@H](C)CO)C(=O)c2cccc(NS(=O)(=O)c3ccc(F)cc3)c2O[C@H]1CN(C)Cc1ccc(Oc2ccccc2)cc1` is 16.4% (inactive); for `C[C@@H](O)C#Cc1ccc([C@@H]2[C@H]3CN(S(=O)(=O)c4ccccc4)CCCCN3[C@H]2CO)cc1` it is -13.8% (inactive); for `CN(C[C@@H]1[C@H](c2ccccc2)[C@@H](CO)N1Cc1ccccn1)S(C)(=O)=O` it is -9.74% (inactive).
For `C#Cc1cc(N2CCN(C(=O)c3ccoc3)CC2)n2nc(-c3cccc(Cl)c3)cc2n1`, the inhibition is 107% (active).
Turning to `Cc1ccc(S(=O)(=O)Nc2ccc3c(c2)C(=O)N([C@H](C)CO)C[C@@H](C)[C@H](CN(C)S(=O)(=O)c2ccc(C)cc2)OCCCC[C@@H](C)O3)cc1`, the inhibition was 71.3% (active).
The figure for `C[C@@H]1CN([C@@H](C)CO)C(=O)Cc2cc(NC(=O)Nc3ccc(C(F)(F)F)cc3)ccc2O[C@H]1CN(C)Cc1ccc(C(=O)O)cc1` is -5.6% (inactive); for `CCCCC(=O)NC(c1ccc(OC)c(OC)c1)c1ccc2cccnc2c1O` (configuration not stated) it is 78.7% (active).
The figure for `CC(C)(C)OC(=O)NCCCCCNC(=O)c1nc[nH]c1C(=O)NCc1ccccc1` is 8.72% (inactive); for `Cn1c(=O)c2c(-c3cccc(Br)c3)c(C#N)c(N)nc2n(C)c1=O` it is 4.92% (inactive); for `CC(=O)c1cccc(-c2cnc3c(NC=O)cc(-c4cccc(C(=O)N(C)C)c4)cn23)c1` it is 12.7% (inactive).
The figure for `O=C(C1CCC1)N1CCCCN2[C@H](CO)[C@H](c3ccc(-c4cccc(F)c4)cc3)[C@@H]2C1` is -30.2% (inactive).
Turning to `C[C@@H]1CN([C@@H](C)CO)S(=O)(=O)c2ccc(C#Cc3ccccc3)cc2O[C@@H]1CN(C)C(=O)Nc1ccccc1`, the inhibition is 3.61% (inactive).
Take `O=c1oc2ccccc2cc1-c1cn(-c2ccccc2)c(=S)[nH]1`: the inhibition is 62.6% (active).
The figure for `C[C@H]1CCCCO[C@@H](CN(C)C(=O)Nc2cccc3ccccc23)[C@@H](C)CN([C@@H](C)CO)C(=O)c2cc(NS(=O)(=O)c3ccc(Cl)cc3)ccc2O1` is 71.8% (active); for `C[C@H]1CN([C@@H](C)CO)C(=O)Cc2cc(NC(=O)Nc3ccc4c(c3)OCO4)ccc2O[C@H]1CN(C)Cc1ccc(C(=O)Nc2ccccc2N)cc1` it is 37.5% (inactive); for `COC(=O)C(CC#Cc1ccc2c(c1)[C@]1(C(=O)N2)[C@H](c2ccc(O)cc2)N2[C@H](c3ccccc3)[C@H](c3ccccc3)OC(=O)[C@H]2[C@@H]1C(=O)NC[C@H](O)c1ccccc1)C(=O)OC` it is -24.8% (inactive).
As for `Cc1ccc(/C=N/NC(=O)CSc2nc3ccccc3o2)cc1`, the figure is -83% (inactive).
The figure for `Cc1ccc(OCC(=O)Nc2ccc(N3CCN(C(=O)c4ccco4)CC3)cc2)c(C)c1` is 7.91% (inactive).
In the case of `Cc1ccnc(NC(=O)C2CCN(S(=O)(=O)c3c(C)c(C)cc(C)c3C)CC2)c1`, the inhibition is 74.9% (active).
Regarding `Cc1noc(C)c1S(=O)(=O)Nc1ccc2c(c1)C(=O)N([C@H](C)CO)C[C@@H](C)[C@@H](CN(C)Cc1ccccc1)OCCCC[C@@H](C)O2`, the inhibition was 15.9% (inactive).
Consider `C[C@@H]1CCCCO[C@H](CN(C)C(=O)NC2CCCCC2)[C@H](C)CN([C@@H](C)CO)C(=O)c2cc(NC(=O)Nc3ccc(F)cc3)ccc2O1`, for which the inhibition was 52.5% (inactive).
The figure for `C[C@H]1CN([C@@H](C)CO)C(=O)Cc2cc(NC(=O)Nc3ccc(F)cc3)ccc2O[C@H]1CN(C)C(=O)Nc1ccc(C(F)(F)F)cc1` is 59.7% (inactive).
With `C[C@@H]1CCCCO[C@@H](CN(C)C(=O)C2CCCCC2)[C@H](C)CN([C@H](C)CO)C(=O)c2cc(NC(=O)Cc3ccccc3)ccc2O1`, the inhibition is -7.3% (inactive).
The figure for `CCCN(C)C[C@H]1OCCCC[C@@H](C)Oc2ccc(NC(=O)CCC(F)(F)F)cc2C(=O)N([C@H](C)CO)C[C@H]1C` is 8.93% (inactive); for `COc1cc(C2C(C(=O)Nc3ccccc3OC)=C(C)Nc3ncnn32)ccc1O` (configuration not stated) it is 24.6% (inactive); for `C[C@@H]1CCCCO[C@@H](CN(C)C(=O)Nc2ccc(C(F)(F)F)cc2)[C@H](C)CN([C@H](C)CO)C(=O)c2cc(NC(=O)c3ccccc3)ccc2O1` it is -6.62% (inactive).
In the case of `COc1ccc(NC(=O)Nc2ccc3c(c2)C(=O)N([C@H](C)CO)C[C@@H](C)[C@H](CN(C)Cc2ccc(Cl)c(Cl)c2)OCCCC[C@@H](C)O3)cc1`, the inhibition is 57.5% (inactive).
As for `COc1ccc(CN2[C@H](CO)[C@@H]3c4ccccc4N(C(=O)C4CC4)C[C@@H]32)cc1`, the figure is 5.67% (inactive); as for `COc1cccc(/C=N/Nc2ncc(C(F)(F)F)cc2Cl)c1O`, 63.6% (active); as for `CC(C)NC(=O)N1C[C@@H]2[C@H](c3ccccc31)[C@H](CO)N2C(=O)c1ccccn1`, -13.7% (inactive).
In the case of `COc1ccc(S(=O)(=O)Nc2ccc3c(c2)C(=O)N([C@@H](C)CO)C[C@H](C)[C@H](CN(C)S(=O)(=O)c2ccc(F)cc2)OCCCC[C@@H](C)O3)cc1`, the inhibition was 34% (inactive).
The figure for `CCC(=O)Nc1ccc(Nc2nc(Cl)nc(Nc3ccc(NC(=O)CC)cc3)n2)cc1` is 1.45% (inactive).
As for `O=C(C1CCCC1)N1CC(=O)N2[C@H](CO)[C@H](c3ccc(Br)cc3)[C@H]2C1`, the figure is -9.22% (inactive).
As for `C[C@@H]1CN([C@H](C)CO)C(=O)c2cccc(NC(=O)c3ccncc3)c2O[C@@H]1CN(C)C`, the figure is -8.91% (inactive); as for `O=C(Nc1ccccc1Cl)/C(Cl)=C(\Cl)S(=O)c1ccccc1` (configuration not stated), 111% (active).
Consider `C[C@@H]1CN([C@@H](C)CO)C(=O)c2cc(NC(=O)CCCN(C)C)ccc2O[C@H]1CN(C)Cc1ccccc1`, for which the inhibition was -7.53% (inactive).
Regarding `COc1ccc(/C=C2/CCCc3ccccc3C2=O)cc1`, the inhibition was -38.8% (inactive).
The figure for `CO[C@H]1O[C@H](CO)[C@@H](OC(=O)Nc2ccccc2)[C@H](OC(=O)Nc2ccc3c(c2)OCO3)[C@H]1OC(=O)Nc1ccc2c(c1)OCO2` is 16.9% (inactive); for `C[C@@H]1CCCCO[C@H](CN(C)S(=O)(=O)c2cn(C)cn2)[C@@H](C)CN([C@@H](C)CO)C(=O)c2cc(NC(=O)c3ccncc3)ccc2O1` it is -1.88% (inactive); for `CN(C)C(=O)c1cccc(-c2ccc([C@H]3[C@@H](CO)N4C(=O)CN(C(=O)C5CC5)C[C@@H]34)cc2)c1` it is -11.3% (inactive).
The figure for `C[C@@H]1CN([C@H](C)CO)C(=O)c2cccc(NS(=O)(=O)c3ccccc3)c2O[C@@H]1CN(C)Cc1ccc(C(=O)O)cc1` is 14.1% (inactive).
The figure for `C[C@H](CO)N1C[C@H](C)[C@H](CN(C)Cc2cccc(F)c2)Oc2ncc(C#CCN(C)C)cc2C1=O` is 10.3% (inactive); for `COc1ccc2c3c([nH]c2c1)[C@H](CO)N(C(=O)C1CCCCC1)CC31CCN(C(=O)c2ccncc2)CC1` it is 3.94% (inactive); for `Cc1ccccc1S(=O)(=O)NCC[C@@H]1CC[C@H](NC(=O)C2CCC2)[C@@H](CO)O1` it is 6.58% (inactive).
As for `COCC(=O)N(C)C[C@@H]1Oc2cc(C#Cc3cccnc3)ccc2S(=O)(=O)N([C@H](C)CO)C[C@H]1C`, the inhibition is 6.54% (inactive).
Regarding `COc1ccccc1N1CCN(/N=C\C(Br)=C\c2ccccc2)CC1`, the inhibition was 3.71% (inactive).
As to `C[C@@H]1CCCCO[C@@H](CN(C)Cc2ccc(Cl)c(Cl)c2)[C@H](C)CN([C@H](C)CO)C(=O)c2cc(NC(=O)Nc3ccc(F)cc3)ccc2O1`, the inhibition is 102% (active).
As to `COc1ccc(C#Cc2ccc3c(c2)[C@]2(C(=O)N3)[C@H](c3ccccc3OCCO)N3[C@H](c4ccccc4)[C@H](c4ccccc4)OC(=O)[C@H]3[C@@H]2C(=O)N2CCCCCCC2)cc1`, the inhibition is 0.581% (inactive).
As for `C[C@@H]1CN([C@H](C)CO)C(=O)c2cc(Br)cnc2O[C@@H]1CN(C)C(=O)Nc1ccc(F)cc1`, the figure is 9.97% (inactive); as for `O=C(NCc1nnnn1-c1ccc(Cl)cc1)c1ccc2c(c1)OCO2`, 2.39% (inactive); as for `C[C@@H]1CN([C@H](C)CO)C(=O)CCCn2cc(nn2)CO[C@@H]1CN(C)C(=O)Nc1ccc2c(c1)OCO2`, -4.65% (inactive).
As to `O=C(C[C@@H]1C[C@@H]2c3cc(NS(=O)(=O)c4ccc(F)cc4)ccc3O[C@@H]2[C@H](CO)O1)N1CCCCC1`, the inhibition was 9.01% (inactive).
Take `O=C(NCC1CC1)[C@@H]1[C@@H](CO)[C@@H]2Cn3c(ccc(C4=CCCC4)c3=O)[C@H]1N2CCC(F)(F)F`: the inhibition was -4.22% (inactive).
In the case of `O=S(=O)(NC1CCCCC1N1CCN(c2ccccc2F)CC1)c1ccccc1` (configuration not stated), the inhibition was 101% (active).
As for `Cc1ccccc1OS(=O)(=O)c1cccc([N+](=O)[O-])c1`, the figure is -23.3% (inactive).
The figure for `O=C(CC(=O)N/N=C\c1ccc(F)cc1)NCCc1ccccc1` is 16.1% (inactive); for `O=C(C[C@@H]1C[C@@H]2c3cc(NC(=O)C4CCOCC4)ccc3O[C@@H]2[C@@H](CO)O1)NC1CCCCC1` it is 8.24% (inactive).
On to `O=C(C1CC1)N1CCCCN2[C@H](C1)[C@@H](c1ccc(-c3cccc(F)c3)cc1)[C@@H]2CO`, for which the inhibition is 4.79% (inactive).
As for `O=S(=O)(c1ccc(F)cc1)N1CCCCN2[C@H](C1)[C@H](c1ccc(C3=CCCCC3)cc1)[C@@H]2CO`, the figure is 16.3% (inactive); as for `Cn1cnc(S(=O)(=O)N2C[C@@H]3N[C@H](C2)C3c2ccc(-c3ccccc3F)cc2)c1` (some centres not stated), 77.5% (active) and 26.1% (inactive).
As for `Cn1cnc(S(=O)(=O)N2C[C@@H]3N[C@H](C2)C3c2ccc(/C=C/c3ccccc3)cc2)c1` (some centres not stated), the figure is -2.85% (inactive) and -1.61% (inactive); as for `Cc1cc(C(=O)N/N=C\C(Br)=C\c2ccccc2)c(C)o1`, 63% (active); as for `COc1ccccc1S(=O)(=O)N(C)C[C@H]1Oc2cc(C#CCC3CCCC3)ccc2S(=O)(=O)N([C@@H](C)CO)C[C@H]1C`, 77.3% (active).
As for `COc1cccc(-c2cnc3c(c2)C(=O)N([C@H](C)CO)C[C@H](C)[C@@H](CN(C)Cc2ccc(C(=O)O)cc2)O3)c1`, the figure is 9.85% (inactive); as for `Cc1onc(C(=O)NN)c1C(=O)N1CCN(C(c2ccccc2)c2ccccc2)CC1`, 17.8% (inactive).
Take `COc1ccccc1NC(=O)N1CCCCN2[C@H](CO)[C@H](c3ccc(C#CC4CC4)cc3)[C@@H]2C1`: the inhibition was 8.7% (inactive).
